According to PubChem BioAssay (NCI):
This is part of a sample that, as a whole, favours compounds with a hit. Of some 79,000 tested, about 15% had one in any assay. The source made the active and inactive calls. Cut-off read from the data, not from the text of the source: active = growth inhibition above about 70%; inactive = the rest.

Tests used:
[1] = NCI Yeast Anticancer Drug Screen. Data for the wt1 strain (AID 149);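 note: 0% = growth of vehicle-treated wt1 cultures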; settings: S. cerevisiae wt1 strain (SPY 50644) growth inhibition, stronger effect = higher value
Procedure, shortened: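 wt1 yeast, compound-treated; % growth inhibition vs vehicle control.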

[2] = NCI Yeast Anticancer Drug Screen. Data for the rad50EPP+ strain (AID 151);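 note: 0% = growth of vehicle-treated control cultures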; settings: S. cerevisiae rad50 mutant strain, stronger effect = higher value
Procedure, shortened: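 Measured: growth inhibition of rad50EPP+ yeast. Reference: vehicle-treated controls. Screen uses strains with defined genetic alterations in DNA damage repair or cell cycle control.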

[3] = NCI Yeast Anticancer Drug Screen. Data for the mgt1 strain (AID 153); settings: S. cerevisiae mgt1 mutant growth inhibition, stronger effect = higher value
Procedure, shortened: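 Compounds were applied to mgt1 mutant yeast, and growth was then compared against vehicle-treated control cultures to give percent inhibition.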

[4] = NCI Yeast Anticancer Drug Screen. Data for the rad50 strain (AID 155);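 note: 0% = growth of vehicle-only cultures of the same strain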; settings: S. cerevisiae rad50 strain growth inhibition, stronger effect = higher value
Procedure, shortened: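 Genetically altered yeast (DNA repair pathway); compound treatment; growth inhibition vs vehicle ctrl.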

[5] = NCI Yeast Anticancer Drug Screen. Data for the mec2-1 strain (AID 157); settings: S. cerevisiae mec2-1 strain, stronger effect = higher value
Procedure, shortened: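 Compounds were applied to mec2-1 yeast cells. Their growth was then compared with that of vehicle-treated cultures to give growth inhibition.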

[6] = NCI Yeast Anticancer Drug Screen. Data for the rad14 strain (AID 159);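 note: 0% = growth of vehicle-treated control cultures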; settings: S. cerevisiae rad14 strain growth inhibition, stronger effect = higher value
Procedure, shortened: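 Test compounds were applied to a repair-deficient yeast strain. Its growth was then compared with that of cultures given vehicle alone, and inhibition was expressed relative to those controls.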

[7] = NCI Yeast Anticancer Drug Screen. Data for the sgs1 mgt1 strain (AID 161);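 note: 0% = growth of cultures given vehicle only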; settings: S. cerevisiae sgs1 mgt1 strain, stronger effect = higher value
Procedure, shortened: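 This yeast growth screen uses a strain with defined DNA-repair lesions; compound-treated growth is compared with vehicle-treated growth.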

[8] = NCI Yeast Anticancer Drug Screen. Data for the CLN2oe strain (AID 163);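 note: 0% = growth of vehicle-only control cultures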; settings: S. cerevisiae CLN2oe strain, stronger effect = higher value
Procedure, shortened: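 Cells of an engineered yeast line with disturbed cell-cycle regulation are treated with compound. Inhibition of growth is then calculated relative to the vehicle-treated reference.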

[9] = NCI Yeast Anticancer Drug Screen. Data for the cln2 rad14 strain (AID 165);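 note: 0% = growth equal to vehicle treated cultures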; settings: S. cerevisiae cln2 rad14 strain, stronger effect = higher value
Procedure, shortened: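 Strain: cln2 rad14 yeast, altered in cell cycle control and DNA damage repair. Read-out: growth inhibition vs vehicle.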

[10] = NCI Yeast Anticancer Drug Screen. Data for the bub3 strain (AID 167); settings: S. cerevisiae bub3 mutant strain, stronger effect = higher value
Procedure, shortened: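 Yeast carrying a defined mutation is treated with each compound, and growth is compared with that of vehicle-exposed cells to give inhibition.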

[11] = NCI Yeast Anticancer Drug Screen. Data for the wt2 strain (AID 169);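 note: 0% = growth of vehicle-treated yeast cultures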; settings: S. cerevisiae wt2 strain growth inhibition, stronger effect = higher value
Procedure, shortened: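 Growth of compound-treated yeast is measured and expressed as inhibition relative to vehicle-only controls.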

[12] = NCI Yeast Anticancer Drug Screen. Data for the mlh1 strain (AID 171);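 note: 0% = growth of vehicle-treated control cultures of the same strain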; settings: S. cerevisiae mlh1 strain growth inhibition, stronger effect = higher value
Procedure, shortened: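 Test agents were incubated with yeast bearing a defined DNA damage repair or cell cycle control alteration; values are growth inhibition normalised to vehicle-treated cultures.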

[13] = NCI Yeast Anticancer Drug Screen. Data for the sgs1 strain (AID 173);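 note: 0% = growth of vehicle-only control cultures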; settings: S. cerevisiae sgs1 mutant, stronger effect = higher value
Procedure, shortened: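 Strain with an altered DNA repair or cell cycle pathway exposed to compound. Growth then measured. Value = inhibition versus vehicle control.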

[14] = NCI Yeast Anticancer Drug Screen. Data for the mlh1 rad18 strain (AID 175); settings: S. cerevisiae mlh1 rad18 strain growth inhibition, stronger effect = higher value
Procedure, shortened: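 A repair-deficient yeast strain is exposed to test compound, and growth is scored relative to vehicle-treated controls.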

[15] = NCI Yeast Anticancer Drug Screen. Data for the rad18 strain (AID 177); settings: S. cerevisiae rad18 mutant growth inhibition, stronger effect = higher value
Procedure, shortened: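 DNA-repair-defective yeast; compound treatment; growth inhibition scored against vehicle.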

[16] = at 5.0 µM (retest, dose inferred, filed as 0.5)
[17] = at 50.0 µM (retest, dose inferred, filed as 5.0)

Measured: growth inhibition

CCOC(=O)c1[nH]c2cccc3c2c1CC(Br)C3=O (stereo not drawn)
inactive: [1]; at 1.2 µM -23% | [1]; at 3.7 µM -5% | [1]; at 11.0 µM -3% | [1]; at 33.0 µM 19% | [1]; at 100.0 µM 60% | [2]; at 1.2 µM -31% | [2]; at 3.7 µM -1% | [2]; at 11.0 µM -12% | [2]; at 33.0 µM 34% | [2]; at 100.0 µM 62% | [3]; at 1.2 µM -33% | [3]; at 3.7 µM 0% | [3]; at 11.0 µM -4% | [3]; at 33.0 µM 67% | [4]; at 1.2 µM -15% | [4]; at 3.7 µM -34% | [4]; [16] 45% | [4]; at 11.0 µM -12% | [4]; at 33.0 µM 57% | [5]; at 1.2 µM -6% | [5]; at 3.7 µM 3% | [5]; [16] 46% | [5]; at 11.0 µM 14% | [6]; at 1.2 µM 0% | [6]; at 3.7 µM -8% | [6]; at 11.0 µM -9% | [6]; at 33.0 µM 4% | [6]; at 100.0 µM 58% | [7]; [16] 66% | [8]; at 1.2 µM -48% | [8]; at 3.7 µM -44% | [8]; at 11.0 µM -69% | [8]; at 33.0 µM -39% | [8]; at 100.0 µM 67% | [9]; [16] 6% | [9]; [17] 60% | [9]; at 50.0 µM 50.6% | [10]; at 1.2 µM -46% | [10]; at 3.7 µM -39% | [10]; [16] 56% | [10]; at 11.0 µM -29% | [10]; at 33.0 µM 32% | [11]; at 1.2 µM -28% | [11]; at 3.7 µM 2% | [12]; at 1.2 µM -27% | [12]; at 3.7 µM -19% | [12]; at 11.0 µM -11% | [12]; at 33.0 µM 53% | [13]; at 1.2 µM -8% | [13]; at 3.7 µM 14% | [13]; at 11.0 µM 27% | [13]; at 33.0 µM 68% | [15]; at 1.2 µM -39% | [15]; at 3.7 µM -22% | [15]; at 11.0 µM 2%
active: [3]; at 100.0 µM 88% | [4]; [17] 92% | [4]; at 50.0 µM 89.8% | [4]; at 100.0 µM 76% | [5]; at 33.0 µM 80% | [5]; [17] 96% | [5]; at 50.0 µM 91.3% | [5]; at 100.0 µM 87% | [7]; [17] 96% | [7]; at 50.0 µM 83.3% | [10]; [17] 93% | [10]; at 50.0 µM 76% | [10]; at 100.0 µM 78% | [11]; at 11.0 µM 81% | [11]; at 33.0 µM 97% | [11]; at 100.0 µM 97% | [12]; at 100.0 µM 83% | [13]; at 100.0 µM 80% | [14]; [16] 82% | [14]; [17] 96% | [14]; at 50.0 µM 89.4% | [15]; at 33.0 µM 74% | [15]; at 100.0 µM 89%

Cc1ccc2oc(-c3cccc(N)c3)nc2c1
inactive: [1]; at 1.2 µM 0% | [1]; at 3.7 µM -4% | [1]; at 11.0 µM 2% | [1]; at 33.0 µM 0% | [1]; at 100.0 µM 5% | [2]; at 1.2 µM 1% | [2]; at 3.7 µM 2% | [2]; at 11.0 µM 10% | [2]; at 33.0 µM 23% | [2]; at 100.0 µM 36% | [3]; at 1.2 µM -6% | [3]; at 3.7 µM -13% | [3]; at 11.0 µM -4% | [3]; at 33.0 µM 6% | [3]; at 100.0 µM 24% | [4]; at 1.2 µM -3% | [4]; at 3.7 µM 4% | [4]; [16] -7% | [4]; at 11.0 µM 1% | [4]; at 33.0 µM 12% | [4]; [17] 10% | [4]; at 50.0 µM 17.4% | [4]; at 100.0 µM 29% | [5]; at 1.2 µM -2% | [5]; at 3.7 µM -3% | [5]; [16] -10% | [5]; at 11.0 µM 3% | [5]; at 33.0 µM 3% | [5]; [17] 13% | [5]; at 50.0 µM 3.95% | [5]; at 100.0 µM 8% | [6]; at 1.2 µM 1% | [6]; at 3.7 µM 3% | [6]; at 11.0 µM 9% | [6]; at 33.0 µM 18% | [6]; at 100.0 µM 27% | [7]; [16] 10% | [7]; [17] 48% | [7]; at 50.0 µM -18.8% | [8]; at 1.2 µM -5% | [8]; at 3.7 µM -6% | [8]; at 11.0 µM -4% | [8]; at 33.0 µM 6% | [8]; at 100.0 µM 15% | [9]; [16] -42% | [9]; [17] -2% | [9]; at 50.0 µM 27.5% | [10]; at 1.2 µM -6% | [10]; at 3.7 µM -3% | [10]; [16] 9% | [10]; at 11.0 µM 9% | [10]; at 33.0 µM 23% | [10]; [17] 36% | [10]; at 50.0 µM 23.4% | [10]; at 100.0 µM 35% | [11]; at 1.2 µM -3% | [11]; at 3.7 µM -2% | [11]; at 11.0 µM -2% | [11]; at 33.0 µM 1% | [11]; at 100.0 µM 11%
